The structures appear in SMILES notation. The campaign covered roughly 2,400 compounds. About 360 (15%) were called active.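 Rule for the calls: active = viability falls under 70% at one or more tested concentrations, taken as toxicity; inactive = viability stays over 70% at every dose.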 A selection follows. Results with a measured potency or affinity are listed apart.

The assay in a line: viability loss in HeLa cells – cytotoxicity control for MgcRacGAP inhibitor project, dose response (AID 624300). As to conditions: CellTiter-Glo luminescence, 24 h; series mostly up to 100 µM. Background: ATP-based viability assays read luminescence as a measure of living cells.
Take `COc1ccc(-n2c(=O)c3c4c(sc3n3c(=S)[nH]nc23)CCCC4)cc1`: the result was inactive.

With `c1cc2c(cc1CNc1ccc(N3CCOCC3)cc1)OCO2`, the call was inactive. As to `COc1cc(/C=N/n2c(C3CCCCC3)n[nH]c2=S)ccc1O`, the call was inactive. With `CN1CCN(/N=C/c2nc(-c3ccc(Cl)cc3)n3ccccc23)CC1`, the result was inactive.

As for `Oc1ccc(N2CCN(C(c3cccs3)c3nnnn3CCc3ccccc3)CC2)cc1` (stereo not drawn), the compound was called inactive. For `Cc1ccc(NC(=O)CCC(=O)N/N=C/c2ccc(O)cc2)cc1`, the result was inactive. The value for `Cn1cccc1CC(=O)N/N=C/C=C/c1ccco1` was “inactive”; that for `Cc1ccc(Nc2n[nH]c(=S)s2)c(C)c1` was “inactive”; that for `O=C(CNC1CC1)Nc1cc(C(F)(F)F)ccc1Cl` was “inactive”. For `CCC1=NN2C(=N)/C(=C\c3ccc(SCc4ccco4)o3)C(=O)N=C2S1` the value was “inactive”; for `O=C(COc1ccccc1[N+](=O)[O-])N/N=C/c1ccc(O)cc1`, “inactive”; for `CCOc1cc(/C=N/NC(=O)c2ccccc2OCc2ccc(F)cc2)ccc1O`, “inactive”.

For the compound `O=C(N/N=C/c1ccc(O)c(O)c1)c1cccc(S(=O)(=O)N2CCCCC2)c1`, the compound was called inactive. Turning to `CC(=O)Nc1ccc(OC(=O)c2cc3ccccc3oc2=O)cc1`, the compound was called inactive.

Regarding `CCOC(=O)Nc1ccc(OC(=O)Oc2ccc(NC(=O)OCC)cc2)cc1`, the call was inactive. For `C=CCc1cc(C=Nc2ccc(N3CCOCC3)cc2)cc(OCC)c1O` the value was “inactive”; for `CCc1nnc(N/N=C/c2c(C)[nH]c3ccccc23)n1N`, “inactive”; for `CCN1CCN(C(C)C(=O)NC2CCCCC2)CC1` (stereo not drawn), “inactive”. For `C/C(=N\NC(=O)c1ccccc1F)c1ccc2c(c1)Nc1ccccc1S2`, the compound was classed as inactive. For `C/C(=N/Nc1ccc(C(=O)O)cc1)c1ccc2c(c1)Nc1ccccc1S2`, the compound was classed as inactive. On to `N#CC1=C(S)N(c2ccccc2)C2(CCCCC2)NC1=O`, for which the outcome was inactive. For `CC1(C)O[C@@H]2[C@H](O1)[C@@H](COS(=O)(=O)O)O[C@H]2n1c(=S)[nH]c2c(=O)[nH]c(N)nc21`, the outcome was inactive. As to `Cc1c(N(C)C)nc2ccccc2c1N`, the outcome was inactive.

`O=C(O)CC1SC(=Nc2ccc(O)cc2)NC1=O` (stereo not drawn): the outcome was inactive. For `COc1cc(/C=N/NC2=NCCCCC2)ccc1O` the value was “inactive”; for `S=c1[nH]nc(Nc2ccccc2Cl)s1`, “inactive”.

Consider `Cc1cc(/C=C2\SC(=S)NC2=O)c(C)[nH]1`, for which the compound was classed as inactive.

Take `O=C1NC(=S)S/C1=C\C=C\c1ccc([N+](=O)[O-])o1`: the outcome was inactive. Turning to `O=C1NC(=NCc2ccccc2)S/C1=C/c1ccc(O)cc1`, the call was inactive.

Turning to `COc1cc(/C=C2\SC(=Nc3ccc(Cl)c(C(=O)O)c3)NC2=O)c(Br)c(Br)c1O`, the result was inactive. The value for `CCOC(=O)C1CCN(Cc2cccc(Oc3ccccc3)c2)CC1` was “inactive”; that for `COc1cc(/C=N/NC(=O)c2cn(-c3cccc(C)n3)cn2)ccc1O` was “inactive”. With `COc1cc([C@H]2OC[C@H]3[C@@H]2CO[C@H]3c2ccc(O)c(OC)c2)ccc1O`, the outcome was inactive.

On to `O=C(CN1CCN(c2ccc(O)cc2)CC1)N(C1CC1)C1CCS(=O)(=O)C1` (stereo not drawn), for which the call was inactive. Take `N#C/C(=C/c1ccc(O)c(O)c1)C(=O)NCc1ccc(Cl)cc1`: the result was inactive.

Consider `COc1ccc(CNCC(=O)Nc2cc(OC)cc(OC)c2)cc1`, for which the outcome was inactive.

For `C=CCc1ccc(OCCOCCNCCCC)c(OC)c1`, the compound was classed as inactive. With `COc1ccc(NC2CCCN(C(=O)c3ccc4[nH]c(C)c(C)c4c3)C2)cc1` (stereo not drawn), the result was inactive.

Take `Cc1ccc(NC(=O)CCC(=O)N/N=C/c2ccc(O)cc2O)cc1`: the call was inactive.

Turning to `Cc1cccc(C=Nc2ccc3c4c(cccc24)CC3)c1O`, the call was inactive. For `Cc1ccc(O)c(N=Cc2cc(Cc3ccccc3)cc([N+](=O)[O-])c2O)c1`, the compound was called inactive. On to `C=CCc1cccc(C=Nc2cc(Br)ccc2O)c1O`, for which the outcome was inactive.

Take `Cc1ccc(O)c(N=Cc2sc3ccccc3c2Cl)c1`: the compound was classed as inactive. For `O=C(CN1CCN(c2ccccn2)CC1)Nc1ccc(F)cc1`, the outcome was inactive. For `CCOc1cc(C=NNC(=O)c2cccc(S(=O)(=O)N3CCCC3)c2)ccc1O` the value was “inactive”. As to `COCCCNC(=O)/C(C#N)=C/c1c(N2CCN(c3ccc(OC)cc3)CC2)nc2c(C)cccn2c1=O`, the compound was classed as inactive. For the compound `O=C(c1ccco1)N1CCN(Cc2cccc([N+](=O)[O-])c2)CC1`, the compound was classed as inactive. With `COc1cc(/C=N/N(C)c2ccccc2)ccc1O`, the compound was classed as inactive. As for `COc1cc(OC)c(OC)cc1/C=N/N(C)c1ccccc1`, the compound was classed as inactive.

As for `COc1ccc(Cn2c(O)c(/C=N/NC(=O)c3cccnc3)c3ccccc3c2=O)cc1`, the compound was called inactive.

Consider `CCOC(=O)c1[nH]c2ccccc2c1NC(=S)Nc1ccccc1C`, for which the outcome was inactive.

With `CCN(CC)S(=O)(=O)c1ccc(C)c(NC(=O)CN2CCN(C)CC2)c1`, the call was inactive.

Regarding `Oc1ccc(/C=N/Nc2cccc(Cl)n2)c(O)c1`, the call was inactive. With `Cc1nc(Cl)cc(N/N=C/c2ccc(O)cc2O)n1`, the compound was called inactive. For `Oc1ccc(/C=N/Nc2cc(N3CCOCC3)nc(N3CCOCC3)n2)cc1` the value was “inactive”; for `Oc1ccc(/C=N/Nc2nc(N3CCCC3)nc(N3CCCC3)n2)cc1O`, “inactive”. With `CCOc1cc(/C=N/n2cnnc2)ccc1O`, the call was inactive. As for `CC1CCC/C(=C\Nc2ccc(O)cc2)C1=O` (stereo not drawn), the compound was called inactive.

Take `CCOCCCNC(=O)CN1CCN(c2ccc(F)cc2)CC1`: the result was inactive. With `CC(C)=C(NC(=O)c1ccccc1)C(=O)N/N=C/c1ccc(O)cc1`, the compound was classed as inactive. As to `O=C(NN=Cc1ccc(O)cc1)c1ccccc1NS(=O)(=O)c1cccs1`, the compound was called inactive. For the compound `C=CCc1cc(Cl)ccc1OCCNCCN1CCOCC1`, the call was inactive. Regarding `CCCS(=O)(=O)N1CCN(C2Cc3ccccc3C2)CC1`, the outcome was inactive. The value for `C=CCOC(=O)c1cc(-c2ccc(/C=C3\C(=O)NC(=O)C(C#N)=C3C)o2)ccc1Cl` was “inactive”; that for `CCN1CCN(CC(=O)Nc2cc(C(F)(F)F)ccc2OCCOC)CC1` was “inactive”; that for `COCCNC(=O)Cn1cc(/C=N/NC(=O)c2ccc(Oc3ccc(O)cc3)cc2)c2ccccc21` was “inactive”. For `CCOc1cc(-c2nc3ccccc3s2)ccc1O` the value was “inactive”; for `CCOc1cc(/C=N/n2c(C)nnc2C)ccc1O`, “inactive”; for `NCC[C@H](O)C(=O)N[C@@H]1C[C@H](N)[C@@H](O[C@H]2O[C@H](CN)[C@@H](O)[C@H](O)[C@H]2O)[C@H](O)[C@H]1O[C@H]1O[C@H](CO)[C@@H](O)[C@H](N)[C@H]1O`, “inactive”.

In the case of `CSCc1ccc(C(=O)N2CCCC(Nc3ccc4c(c3)OCCO4)C2)o1` (stereo not drawn), the compound was called inactive.

In the case of `Cc1ccccc1N1C(S)=C(C#N)C(=O)NC12CCCCC2`, the compound was classed as inactive.

`C/C(=N\Nc1cccc2cccnc12)c1ccc[nH]1`: the result was inactive. As for `O=C1C(=Cc2ccco2)CCC1=Cc1ccco1`, the compound was classed as inactive. `COc1ccc(CN2CCN(Cc3ccco3)CC2)cc1OC`: the result was inactive. As to `CCN(CC)c1ccc(NC(=O)CCN2C(=O)c3ccccc3S2(=O)=O)c(C)c1`, the compound was classed as inactive.

With `Nc1cc(C(F)(F)F)ccc1N1CCOCC1`, the outcome was inactive. The value for `CCc1ccccc1NC(=S)NCC1CCN(c2ccc(OC)cc2)C1` (stereo not drawn) was “inactive”; that for `Nc1ccc2c(c1)[nH]c(=O)c1cc(N)ccc12` was “inactive”. `Nc1ccc2nc(Cc3ccccc3)[nH]c2c1`: the compound was called inactive.

For the compound `O=C(c1ccc(Cl)c(S(=O)(=O)N2CCCCCC2)c1)N1CCN(c2ccc(O)cc2)CC1`, the compound was classed as inactive.

In the case of `CCN(CC)S(=O)(=O)c1ccc(N/N=C/c2ccc(O)cc2)nc1`, the result was inactive. As to `CSc1nc(C)c2c(n1)N(c1ccc(O)cc1)CC2`, the outcome was inactive. On to `CCN1CCN(c2ccc(N=Cc3ccccc3O)cc2)CC1`, for which the call was inactive.

As for `CC(=O)c1c(C)c(C)c2n1CCn1c(C)ccc1-2`, the compound was classed as inactive. For `CCN=C1S/C(=C\c2ccc(O)c(OCC)c2)C(=O)N1CC`, the call was inactive. On to `CN1C(=O)/C(=C/c2ccc(C(=O)Nc3ccc(O)cc3C(=O)O)cc2)SC1=S`, for which the result was inactive.

As to `Cc1ccc(NCCCCO)cc1C`, the outcome was inactive. With `O=c1cc(-c2ccc(O)c(O)c2)oc2cc(O)c([C@@H]3O[C@H](CO)[C@@H](O)[C@H](O)[C@H]3O)c(O)c12`, the compound was classed as inactive.

`C/C(=N\NC(=O)c1cccc(N/N=C(\C)c2cc(O)ccc2O)c1)c1cc(O)ccc1O`: the call was inactive. Take `CC(=O)C1=C(O)C(=O)N(c2ccc(O)cc2)C1c1ccccc1[N+](=O)[O-]` (stereo not drawn): the compound was called inactive.

Consider `Cn1c(=O)[nH]c(NCCc2ccc(O)cc2)c([N+](=O)[O-])c1=O`, for which the call was inactive.

With `COc1cc(/C=N/NC(=O)c2cc[n+]([O-])cc2)ccc1O`, the outcome was inactive. For the compound `O=C1C=CC(=O)N1c1ccccc1N1C(=O)C=CC1=O`, the call was inactive. As for `CCS(=O)(=O)c1ccc2oc(=O)c(/C=C(\O)c3ccc(Cl)cc3)nc2c1`, the result was inactive. Take `CN(C)CCCC1Sc2ccccc2Sc2ccccc21` (stereo not drawn): the result was inactive. For `Nc1cc([N+](=O)[O-])ccc1Nc1ccc(O)cc1`, the compound was classed as inactive. Consider `Cc1ccc(-n2c(=S)[nH]c3sc4c(c3c2=O)CCC4)cc1`, for which the call was inactive. For `COc1cc(/C(C)=N\NC(=O)CSc2nc3ccccc3n2C)ccc1O` the value was “inactive”.

On to `CCN1CCN(CC(=O)Nc2nc3ccc(OC)cc3s2)CC1`, for which the result was inactive. As for `CCC(=O)N1CCc2cc(S(=O)(=O)CCC(=O)NCc3ccc(C)cc3)ccc21`, the result was inactive. Turning to `O=C(CCc1c[nH]c2ccccc12)NCCc1ccc(O)cc1`, the compound was called inactive. The value for `CCOc1ccc(CN2CCN(Cc3c[nH]c4ccccc34)CC2)cc1` was “inactive”; that for `Nc1nc2cc(S(=O)(=O)NC3=NCCCCC3)ccc2s1` was “inactive”; that for `Nc1nc(N)c2[nH]c(=S)[nH]c2n1` was “inactive”.

On to `CN(CC(=O)NCc1ccncc1)S(=O)(=O)c1ccc(Cl)cc1`, for which the compound was called inactive. Turning to `COC(=O)c1[nH]c2ccc(C)cc2c1NC(=O)Oc1ccccc1`, the outcome was inactive. For `Nc1ccc(OCCc2ccccc2)cc1`, the outcome was inactive. Take `COc1cccc(OC)c1OCCNC(C)(C)C`: the result was inactive.

Turning to `O=[N+]([O-])c1ccccc1OCCNCc1ccccc1`, the compound was called inactive. The value for `CC(C)[C@H](N[C@@H](C)c1ccccc1)c1c(O)ccc2ccccc12` was “inactive”. Consider `CCn1c(-c2ccccc2)csc1=Nc1ccc(O)cc1`, for which the compound was called inactive.

Turning to `O=c1[nH][nH]cc1C=Nc1cc(Cl)ccc1O`, the outcome was inactive.

For `CN(C)/C=C1\NC(=S)N(c2ccccc2)C1=O`, the compound was classed as inactive.

For the origin of these results see PubChem BioAssay AID624300 (Southern Research Specialized Biocontainment Screening …, 2012).
